Most compounds without a hit are left out; they make up all but 11% or so of the library.
G9a block: qHTS Assay for Inhibitors of Histone Lysine Methyltransferase G9a | Histone-lysine N-methyltransferase EHMT2 (Homo sapiens), Q96KQ7 | G9a H3K9 monomethylation, AlphaScreen, 2 h | Potency, µM (highest dose often 102 µM), actives largely listed as inhibitors | 350,000 tested, 8.8% active | AID 504332, 2011; also: nearly all actives have a fitted effect of over 75% in size
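Step 1: enzyme (final 20 nM) with compound, 15 min RT. Step 2: substrate peptide 500 nM and SAM 20 uM, 2 h RT. Step 3: anti-H3K9me1 antibody and AlphaScreen beads, 10 min, then plate read.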
BAZ2B block: qHTS Assay for Inhibitors of BAZ2B; AlphaScreen BAZ2B-H3K14Ac peptide displacement; Bromodomain adjacent to zinc finger domain protein 2B (Homo sapiens), Q9UIF8; 360,000 tested, 4.4% active; Potency, µM (highest dose often 114 µM), most hits filed as inhibitors; AID 504333, 2011; also: nearly all actives have a fitted effect of over 60% in size
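Compounds, titrated to a top concentration of 110 uM, were incubated 30 min at room temperature with preformed BAZ2B/acetyl-K14 H3 peptide complex (50 nM each). Proximity signal was measured by AlphaScreen after 20 min with beads.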
VDR inh: Inhibitors of the vitamin D receptor (VDR): qHTS; Vitamin D3 receptor (Homo sapiens), P11473; AID 504847, 2011; Potency, µM, actives largely listed as inhibitors; VDR-SRC2-3 peptide fluorescence polarization, 2 h; 400,000 tested, 0.93% active
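Fluorescence polarization assay of small-molecule disruption of VDR binding to coregulator peptide SRC2-3. Compounds and controls pin-transferred, then read after 2 h incubation at ambient room temperature.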
HP1b binding inh: HTS for Inhibitors of HP1-beta Chromodomain Interactions with Methylated Histone Tails | 390,000 tested, 0.56% active | Chromobox protein homolog 1 (Homo sapiens), P83916 | Potency, µM (titrated, usually from 114 µM), actives largely listed as inhibitors | AlphaScreen HP1-beta / biotin-H3K9me3 peptide binding; also: nearly all actives have a fitted effect of over 70% in size
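Compound inhibition of the preformed complex between 50 nM HP1-beta and 50 nM biotinylated H3K9me3 peptide was read by AlphaScreen. Buffer was PBS pH 7.4 with 0.01% Tween-20. Incubations ran 30 min at room temperature, with 10 ug/mL donor/acceptor beads.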
JMJD2A Tudor: qHTS Assay for Inhibitors of JMJD2A-Tudor Domain. Lysine-specific demethylase 4A (Homo sapiens), O75164. AlphaScreen JMJD2A-Tudor / H3K4me3 peptide binding. Potency, µM (top dose mostly 114 µM), usual class: inhibitors. 390,000 tested, 4.4% active; also: nearly all actives have a fitted effect of over 50% in size
PLK1 PBD inh: qHTS for Inhibitors of PLK1-PDB (polo-like kinase 1 - polo-box domain): Primary Screen; 360,000 tested, 2.8% active; Potency, µM, hits mostly inhibitors; Serine/threonine-protein kinase PLK1 (Homo sapiens), P53350; Plk1 PBD binding of FITC phosphopeptide, fluorescence polarization; also: series mostly up to about 57 µM; nearly all actives have a fitted effect of over 65% in size
Target sequence (P53350 whole entry, looked up, the tested form may be a part): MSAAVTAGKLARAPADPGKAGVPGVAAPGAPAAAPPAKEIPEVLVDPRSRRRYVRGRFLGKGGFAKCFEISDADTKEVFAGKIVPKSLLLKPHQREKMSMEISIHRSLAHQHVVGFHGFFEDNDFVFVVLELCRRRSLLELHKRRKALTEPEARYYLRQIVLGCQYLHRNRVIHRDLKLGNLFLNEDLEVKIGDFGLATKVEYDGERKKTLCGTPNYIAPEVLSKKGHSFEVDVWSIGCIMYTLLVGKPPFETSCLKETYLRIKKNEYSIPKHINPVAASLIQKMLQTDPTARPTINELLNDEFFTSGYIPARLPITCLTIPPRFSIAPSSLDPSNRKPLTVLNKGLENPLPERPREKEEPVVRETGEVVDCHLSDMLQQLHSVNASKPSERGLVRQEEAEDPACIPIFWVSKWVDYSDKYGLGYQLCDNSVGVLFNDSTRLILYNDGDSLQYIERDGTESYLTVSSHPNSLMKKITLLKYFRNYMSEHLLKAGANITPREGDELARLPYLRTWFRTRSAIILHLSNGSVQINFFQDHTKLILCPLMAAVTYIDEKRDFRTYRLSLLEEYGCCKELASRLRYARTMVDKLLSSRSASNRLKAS
Hits are given with their value; . = inactive; ? = inconclusive; / = not tested or not shown; [ ] = another dose, or the depositor's remark. Calls follow the shape of the dose curve; as a rule, active = well fitted curve in the direction sought with a large enough effect; inconclusive = small, poorly fitted or top-dose-only effect, or another doubt; inactive = no such curve, though single readings can be large; an effect the other way counts as inactive or inconclusive.

SMILES	G9a block	BAZ2B block	VDR inh	HP1b binding inh	JMJD2A Tudor	PLK1 PBD inh
O=C(O)C/C(=C\c1ccc(N2CCOCC2)c([N+](=O)[O-])c1)c1nc2ccccc2s1	?	50µM	.	.	.[11.4 µM]	?
CC(C)ON([C@@H](C(=O)NO)C(C)C)S(=O)(=O)c1ccc(-c2ccccc2)cc1	.	/	.	/	/	/
CC(C)C[C@H](NC(=O)[C@@H]1CCCN1C(=O)[C@H](CO)NC(=O)[C@H](Cc1ccccc1)NC(=O)CNC(=O)[C@@H]1CCCN1C(=O)[C@@H]1CCCN1C(=O)[C@@H](N)CCCN=C(N)N)C(=O)O	/	/	.	/	/	/
COC(=O)c1ccc(/C=C2/SC(=S)N(CCCC(=O)Nc3ccccn3)C2=O)cc1	.	.	.	?	.	.
COc1ccc(/C=C2\SC(=S)N(C(C(=O)O)c3ccccc3)C2=O)c(OC)c1 (stereo not drawn)	50µM	?	?	.	.	?
O=c1c2oc3ccccc3c2n(Cc2ccccc2F)c(=O)n1Cc1ccccc1	.	.	.	.	.	/
S=c1[nH]nc(C(c2ccccc2)C2CCCCC2)o1 (stereo not drawn)	45µM	.	.	.	.	?
CCCCN(C)Cc1cc(=O)oc2cc3c(cc12)CCCC3	.	.	.	.	.	.
CN1CCN(C(=O)C2CCCN(S(=O)(=O)c3ccccc3)C2)CC1 (stereo not drawn)	/	?	.	.	20µM	.
Cc1ccc(S(=O)(=O)N2CCN(C(=O)CC(C)n3nc(C)c(Cl)c3C)CC2)cc1C (stereo not drawn)	/	.	.	.	.	.
CCc1cccc(CC)c1N(COC)C(=O)Cn1c(C)nc2ccccc21	?	.	.	.	.	/
COc1cccc(C(=O)O[C@H]2[C@H](Cc3ccccc3)NS(=O)(=O)[C@H]3C[C@@H]4C=C[C@]23O4)c1	/	/	.	.	.	.
Cc1ccc(S(=O)(=O)Cc2ccc(C(=O)N3CCc4ccccc4C3)o2)cc1	50µM	50µM	.	?	56µM	?
Cc1ccccc1Nc1cc(C(=O)NCCCN2CCN(c3cccc(Cl)c3)CC2)c2ccccc2n1	?	.	.	.	?	/
O=C(Cc1sc(Nc2ccccc2)nc1-c1ccccc1)NCc1ccccc1	50.1µM	.	.	?	.	.
NC(Cc1ccc2nonc2c1)C(=O)O (stereo not drawn)	13µM	79µM	.	.	8.9µM	.
CN(C)c1ccc(/C=N/c2cc(-c3ccccc3)nn2-c2ccccc2)cc1	?	10µM	.	.	?	.
O=C(O)CC/C(=C\c1ccc(N2CCOCC2)c([N+](=O)[O-])c1)c1nc2ccccc2s1	?	35µM	.	.	?	.
COc1ccc(Cl)cc1NC(=O)c1cnc2sc(N3CCOCC3)nn2c1=O	.	.	.	.	.	/
Cc1ccc(S(=O)(=O)N2C(=O)C(c3ccccc3)SC2=Nc2ccccc2)cc1 (stereo not drawn)	7.94µM	.	?	?	.	9.47µM
c1ccc(CNc2nc(-c3cccnc3)cs2)cc1	50.1µM	?	?	.	?	.
COc1ccccc1-c1nnc(SCC(=O)NC2CCCCC2)o1	.	.	?	.	?	27µM
CSc1nnc(-c2cccn(Cc3cccc(Cl)c3)c2=O)o1	.	.	.	.	.	.
CCc1ccc2[nH]c(=O)c(C(c3nnnn3CC3CCCO3)N3CCCc4ccccc43)cc2c1 (stereo not drawn)	?	50.1µM	.	.	?	.
Cc1ccc(S(=O)(=O)Oc2ccc(/C=C3\N=C(c4cccc(C)c4)OC3=O)cc2)cc1	?	.	.	.	.	.
SMILES	G9a block	BAZ2B block	VDR inh	HP1b binding inh	JMJD2A Tudor	PLK1 PBD inh
COC(CN(C(=O)CCl)C(C(=O)NC1CCCCC1)c1ccc(Cl)cc1)OC (stereo not drawn)	.	.	.	.	.	.
CCOC(=O)C1CCCN(CC(=O)Nc2cc(C)cc(C)c2)C1 (stereo not drawn)	50µM	.	.	.	.	.
Oc1[nH]c2ccccc2c1N=Nc1nncc2ccccc12	13µM	?	.	?	.[11.4 µM]	?
CCN(C(=O)N1CCOCC1)c1ccccc1	.	.	.	.	.	.
COc1ccc(/C=C2/C(=O)N(c3ccccc3)N=C2C)cc1OC	70.8µM	.	.	.	.	2.99µM
CCOC(=O)C(NC(=O)CC(C)C)(Nc1sc(C)c(CC)c1C#N)C(F)(F)F (stereo not drawn)	.	.	.	.	.	.
Brc1cccc(OCCSc2ncccn2)c1	.	.	.	.	?	13µM
NC(=O)c1cc[n+](CC2=C(C(=O)O)N3C(=O)[C@@H](NC(=O)[C@@H](c4ccccc4)S(=O)(=O)[O-])[C@H]3SC2)cc1	3.77µM	/	?	/	/	/
NC(=O)Cn1cc(/C=N\NS(=O)(=O)c2ccc(Cl)cc2)c2ccccc21	.	.	.	.	.	.
O=C(Nc1ccc(C(=O)N2CCCc3ccccc32)cc1)c1cccs1	.	.	.	.	100µM	.
COc1ccc(Cl)cc1NC(=S)Nc1ccccc1C	/	.	?	.	14µM	11µM
CCOC(=O)CN1c2ccccc2NC(=O)CC1C (stereo not drawn)	45µM	.	.	.	.	.
COc1c(F)cc2[nH]c3c(c2c1F)CCNC3=O	/	/	.	.	.	/
C[C@H](NC(=O)[C@@H](N)Cc1ccc(O)cc1)C(=O)NCC(=O)N[C@H]1CSSC[C@@H](C(=O)O)NC(=O)[C@H](CO)NC(=O)[C@H]([C@@H](C)O)NC(=O)[C@H](Cc2ccccc2)NC(=O)[C@H]([C@@H](C)O)NC(=O)[C@H](CCCCN)NC(=O)[C@H](Cc2c[nH]c3ccccc23)NC(=O)[C@H](Cc2ccccc2)NC(=O)[C@H](Cc2ccccc2)NC(=O)[C@H](CC(N)=O)NC(=O)[C@H](CCCCN)NC1=O	/	/	.	/	/	/
C=CCOC(=O)C(=O)/C=C/c1csc2ccccc12	?	?	45µM	.	?	?
CCOC(=O)N1CCC(NC(=O)C2CCN(C(=O)N3CCOc4ccccc43)CC2)CC1	.[12.7 µM]	.	.	.	100µM	?
O=C(CCC1CCCC1)N1CCc2c([nH]c3ccccc23)C1c1ccc(Cl)cc1 (stereo not drawn)	.	.	.	.	.	/
Fc1ccc(C2=NNC(=NCc3ccccc3)SC2)cc1F	?	?	.	.	?	26.7µM
COc1ccc(NC(=O)CSc2nnc(Cc3cccn3C)n2-c2ccc(F)cc2)cc1	71µM	?	.	.	.	?
COc1cc2c(cc1OC)C(c1ccc(-c3ccc(Cl)c(Cl)c3)o1)=NCC2	14µM	?	.	?	18µM	.
COc1cc(CC(=O)O)ccc1OCc1ccccc1	.	.	.	.	.	.

High-throughput results as filed in PubChem BioAssay.
